Here are results for 33 molecules from PubChem BioAssay (EPA / NIEHS).

Results filed as inconclusive are left out. Active and inactive are the calls of the source. The calls were made as follows: active = hit-call score of the fitted dose curve at least 0.9, where 1 is the maximum; inconclusive = response in the unintended direction; inactive = score below 0.9.

A short description of assay [1]: ACEA_AR_antagonist_AUC_viability: ACEA Biosciences xCELLigence Real-Time Cell Analysis on Androgen Receptor Antagonism for Viability (AID 2283776).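 Also: 22Rv1 human prostate cancer cells growing on impedance electrode plates; area under impedance growth curve at 80 h after dosing as viability; hits lower the growth signal relative to DMSO meaning cytotoxicity.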 In a few lines:
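Impedance read-out (RT-CES): area under growth curve at 80 h post-dose, loss of signal scored vs DMSO baseline. 22Rv1 cells; 8-pt 1:4 series, top 100 uM final, ≤0.5% DMSO; biological duplicate.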

Assay [2] in a line: ACEA_ER_AUC_viability: ACEA Biosciences xCELLigence Real-Time Cell Analysis on Estrogen Receptor Agonism for Viability (AID 2283782).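 Also: hit means loss of impedance signal meaning reduced cell growth or viability.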 Put shortly:
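Continuous-exposure impedance cell analysis uses T-47D cells in charcoal-stripped serum, eight 1:4 dilutions topping at 100 uM final, biological duplicate. Area under the growth curve at 80 h is fitted against DMSO baseline.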

Take `O=c1cc(-c2ccccc2)oc2ccccc12`: the molecule was called inactive in assay [1].
Turning to `CCCCCCCC[N+](C)(CCCCCCCC)CCCCCCCC`, the AC50 was 0.925 µM (active) in assay [1] and 1.92 µM (active) in assay [2].
On to `O=C(C=Cc1ccccc1)OCc1ccccc1`, for which the result in assay [1] and in assay [2] was inactive.
Take `CCOC(=O)CC`: the call in assay [1] and in assay [2] was inactive.
Consider `Cc1ccc(C(C)c2ccc(C)c(C)c2)cc1C`, for which, in assay [1], the call was inactive. Further, the AC50 in assay [2] is 50 µM (active).
In the case of `Cn1c([N+](=O)[O-])cnc1COC(N)=O`, the molecule was classed as inactive in assay [1] and in assay [2].
On to `CC1=CC[C@H]2C[C@@H]1C2(C)C`, for which the call in assay [1] and in assay [2] was inactive.
In the case of `c1ccc2c(c1)ccc1cc3c(ccc4ccccc43)cc12`, the AC50 in assay [1] was 0.287 µM (active).
As for `O=C(O)CCCC[C@@H]1SC[C@@H]2NC(=O)N[C@@H]21`, the call in assay [1] and in assay [2] was inactive.
On to `NC(=O)N=NC(N)=O`, for which, in assay [1], the AC50 is 4.59 µM (active). Besides, the molecule was called inactive in assay [2].
As to `C=C[Si](C)(C)O[Si](C)(C)C=C`, the outcome in assay [1] and in assay [2] was inactive.
`CCO[Si](C)(OCC)OCC`: the molecule was classed as inactive in assay [1] and in assay [2].
As to `O=C(C(Cl)Cl)N1CCOC12CCCCC2`, the AC50 in assay [1] was 11 µM (active); in assay [2], 14.5 µM (active).
In the case of `CC(C)(C)c1ccc(-c2ccc(C(C)(C)C)cc2)cc1`, the outcome in assay [1] and in assay [2] was inactive.
As for `Cc1cc(C)c(C(=O)O)c(C)c1`, the outcome in assay [1] and in assay [2] was inactive.
Consider `CC(C)(C)c1ccc(N)cc1`, for which the result in assay [1] and in assay [2] was inactive.
Take `O=C(c1ccccc1)C1CCC1`: the AC50 in assay [1] is 0.391 µM (active). Further, the call in assay [2] was inactive.
`CCCCCc1ccc(Cl)cc1`: the result in assay [1] and in assay [2] was inactive.
For the molecule `CCCCCCCCCCOS(=O)(=O)O`, the call in assay [1] and in assay [2] was inactive.
Regarding `COC(=O)c1c(C)cc(O)c(C)c1O`, the AC50 in assay [1] is 4.23 µM (active). Also, in assay [2], the outcome was inactive.
In the case of `CNC(=S)NN`, the call in assay [1] and in assay [2] was inactive.
As for `CC/C=C\C/C=C\C/C=C\CCCCCCCC(=O)O`, the result in assay [1] and in assay [2] was inactive.
Turning to `CCCCCCCOC(=O)CCC`, the outcome in assay [1] and in assay [2] was inactive.
As to `CCCCCCCCO[C@@H]1O[C@H](CO)[C@@H](O)[C@H](O)[C@H]1O`, the outcome in assay [1] and in assay [2] was inactive.
Take `CC(=O)[C@H]1[C@H](C#N)C[C@H]2[C@@H]3CC=C4C[C@@H](O)CC[C@]4(C)[C@H]3CC[C@@]21C`: the molecule was called inactive in assay [1] and in assay [2].
Turning to `CC=C1CC2C=CC1C2` (centres undefined), the outcome in assay [1] and in assay [2] was inactive.
Turning to `O=S(=O)(O)c1ccccc1C=Cc1ccc(-c2ccc(C=Cc3ccccc3S(=O)(=O)O)cc2)cc1`, the result in assay [1] and in assay [2] was inactive.
On to `OC1CCCCCCCCCCC1`, for which the molecule was called inactive in assay [1] and in assay [2].
For `C1=Cc2ccccc2C1`, the call in assay [1] and in assay [2] was inactive.
In the case of `CCCCC(CC)CCC(CC(C)C)OS(=O)(=O)O` (centres undefined), the call in assay [1] and in assay [2] was inactive.
As for `CC(C)(C)c1ccc(OC(=O)c2ccccc2O)cc1`, the values for the AC50 in assay [1] and in assay [2] were 0.0777 µM (active) and 66.2 µM (active), respectively.
As for `CC1=NN(c2cc(S(=O)(=O)O)ccc2Cl)C(=O)C1N=Nc1ccccc1` (centres undefined), the result in assay [1] and in assay [2] was inactive.
With `Cc1ccc(N/N=c2\c(=O)cc/c(=N/Nc3ccc(S(=O)(=O)O)cc3)c2=O)c(C)c1`, the AC50 in assay [1] was 8.3 µM (active). Besides, the molecule was called inactive in assay [2].

What is called AC50 is the midpoint of the concentration-response curve, whichever way the signal moves.
